# Test system: murine 3T3 fibroblasts
# Assay: primary screen, percent viability or growth; higher = less effect of the substance
# Experimental: Similarly, for measuring the cytotoxicity concentration (CC50) for 3T3 fibroblast cells, cultures were incubated with drugs for 72 hours and developed using Alamar Blue (Alamar Biosciences Inc, Sacramento, CA) as previously described.
row,SMILES,Mammalian (3T3) cell % growth at 10 uM [%]
1,COc1ccc(C[C@H]2NC[C@H](O)[C@H]2OC(C)=O)cc1,10.3
2,O=C1C=C2C=C[C@@H]3C[C@@]2(O1)[C@H]1CCCCN31,75
3,C[C@@H]1CC[C@H]2[C@@H](C)C(=O)O[C@@H]3O[C@@]4(C)CC[C@@H]1[C@]32OO4,77.6
4,Cc1c(O)c(O)cc2c1CC=C1[C@@]2(C)CC[C@@]2(C)[C@@H]3C[C@](C)(C(=O)O)CC[C@]3(C)CC[C@]12C,0.1
5,CC[C@@]1(O)C(=O)OCc2c1cc1n(c2=O)Cc2cc3ccccc3nc2-1,94.3
6,CC1=C(O)C(=O)C=C2C1=CC=C1[C@@]2(C)CC[C@@]2(C)[C@@H]3C[C@](C)(C(=O)O)CC[C@]3(C)CC[C@]12C,1
7,CC(C)c1ccc2c(c1O)CC[C@H]1C3=C(CC[C@]21C)C(=O)OC3,83.1
